Values joined by “and” are separate entries in the source; they are usually repeats but may differ in a detail not shown here. Identical values can stand only once.

The test system of the assay is HT29 sg-Ctrl (RNF43 wildtype). The assay can be described thus: cell viability activity relative to DMSO (negative = inhibition); higher = more viable cells (less growth inhibition). The settings on record: 5 µM; 96 h. On the procedure: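 Broad Repurposing Library primary screen at a single dose of 5 uM. HT29 sg-Ctrl and HT29 RNF43 G659fs CRISPR-edited isogenic cells were seeded at 2500 cells/well in 384-well plates in duplicate and treated for 96 h. Viability was read by CellTiter-Glo and reported as % activity relative to DMSO, with MG132 as the positive control (negative = growth inhibition).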
On to `Fc1cc(F)c2c(c1)[C@H]1C=CC[C@H]1C(c1cccnc1)N2` (stereo not given in full), for which the cell viability activity was -92.9% and -73.9%.
The value for `C[C@]12O[C@H](C[C@]1(O)CO)n1c3ccccc3c3c4c(c5c6ccccc6n2c5c31)CNC4=O` was -84.6%; that for `CC(=O)O[C@@]12CO[C@@H]1C[C@H](O)[C@@]1(C)C(=O)[C@H](O)C3=C(C)[C@@H](O)C[C@@](O)([C@@H](OC(=O)c4ccccc4)[C@H]21)C3(C)C` was -62.6%.
Regarding `Oc1cccc2cccnc12`, the cell viability activity was -34.8%.
On to `N#CC(C#N)=NNc1cccc(Cl)c1`, for which the cell viability activity was -68.2%.
As for `C[C@@H]1O[C@@H](O[C@H]2C[C@@H](O)[C@]3(CO)[C@H]4[C@H](O)C[C@]5(C)[C@@H](C6=CC(=O)OC6)CC[C@]5(O)[C@@H]4CC[C@]3(O)C2)[C@H](O)[C@H](O)[C@H]1O`, the cell viability activity was -87.7% and -89.1%.
As to `O=C1C=C2C=C[C@@H]3C[C@@]2(O1)[C@H]1CCCCN31`, the cell viability activity is -6.19%.
With `CCCCCCCCCCCCCCCC[n+]1ccccc1`, the cell viability activity is -79.9%.
For `CC(C)(C)c1cc(C=C(C#N)C#N)cc(C(C)(C)C)c1O`, the cell viability activity is -67.3%.
On to `C[C@@]1(CO)[C@H](O)CC[C@@]2(C)[C@H]1CC[C@H]1C[C@@H]3C[C@@]12CC[C@]3(O)CO`, for which the cell viability activity was -34.1%.
The figure for `Cc1sc2c(c1C)C(c1ccc(Cl)cc1)=N[C@@H](CC(=O)Nc1ccc(O)cc1)c1nnc(C)n1-2` is -59.2%; for `C[C@@H]1O[C@@H](O[C@@H]2C=C3CC[C@@H]4[C@H](CC[C@]5(C)[C@@H](c6ccc(=O)oc6)CC[C@]45O)[C@@]3(C)CC2)[C@H](O)[C@H](O)[C@H]1O` it is -87.4%; for `CCNC(=O)C[C@@H]1N=C(c2ccc(Cl)cc2)c2cc(OC)ccc2-n2c(C)nnc21` it is -59.5%.
Turning to `COc1cc([C@@H]2c3cc4c(cc3[C@H](O)[C@H]3COC(=O)[C@H]23)OCO4)cc(OC)c1OC`, the cell viability activity is -58.2%.
As for `C=C(C)[C@H]1Cc2c(ccc3c2O[C@@H]2COc4cc(OC)c(OC)cc4[C@@H]2C3=O)O1`, the cell viability activity was -75.8%.
`COc1ccc(CCN2CCC(Nc3nc4ccccc4n3Cc3ccc(F)cc3)CC2)cc1`: the cell viability activity is -3.92%.
On to `C/C(=C\c1csc(C)n1)[C@@H]1C[C@@H]2O[C@]2(C)CCC[C@H](C)[C@H](O)[C@@H](C)C(=O)C(C)(C)[C@@H](O)CC(=O)O1`, for which the cell viability activity was -72.3%.
The value for `COc1cc2cc(c1Cl)N(C)C(=O)C[C@H](OC(=O)C(C)C)[C@]1(C)O[C@@H]1[C@H](C)[C@@H]1C[C@@](O)(NC(=O)O1)[C@H](OC)/C=C/C=C(\C)C2` was -61.7%.
With `CC[C@H]1CN2CCc3cc(OC)c(OC)cc3[C@@H]2C[C@@H]1C[C@H]1NCCc2cc(OC)c(OC)cc21`, the cell viability activity was -92.7% and -98.3%.
As to `C[C@H]1CCC/C=C/[C@@H]2C[C@H](O)C[C@H]2[C@H](O)/C=C/C(=O)O1`, the cell viability activity is -98.3% and -96.8%.
For `C[C@@H]1CC[C@@]2(OC1)O[C@H]1C[C@H]3[C@@H]4CC=C5C[C@@H](O[C@@H]6O[C@H](CO)[C@@H](O[C@@H]7O[C@@H](C)[C@H](O)[C@@H](O)[C@H]7O)[C@H](O)[C@H]6O[C@@H]6O[C@@H](C)[C@H](O)[C@@H](O)[C@H]6O)CC[C@]5(C)[C@H]4CC[C@]3(C)[C@H]1[C@@H]2C`, the cell viability activity is -63.5%.
On to `CC[C@@H]1/C=C/C=C/C[C@H](C)[C@H](O)[C@](C)(O)C(=O)[C@H](C)[C@@H](O)[C@H](C)C(=O)[C@H](C)[C@@H](O)[C@H](C)/C=C/C(=O)O[C@H]2[C@@H](C)[C@@H](CC1)O[C@@]1(CC[C@@H](C)[C@@H](C[C@H](C)O)O1)[C@@H]2C`, for which the cell viability activity is -42.2%.
For the compound `COC(=O)C[C@](O)(CCC(C)(C)O)C(=O)O[C@@H]1C(OC)=C[C@]23CCCN2CCc2cc4c(cc2[C@H]13)OCO4`, the cell viability activity is -83.6%.
On to `COc1cc2c(c(OC)c1OC)-c1ccc(OC)c(=O)cc1[C@@H](NC(C)=O)CC2`, for which the cell viability activity was -46.1% and -57.8%.
In the case of `N#Cc1cn([C@@H]2O[C@H](CO)[C@@H](O)[C@H]2O)c2ncnc(N)c12`, the cell viability activity was -89.9%.
As to `C=C1[C@@H](C)[C@H]2[C@H](Cc3ccccc3)NC(=O)[C@]23OC(=O)/C=C/[C@H](O)CCC[C@@H](C)C/C=C/[C@H]3[C@@H]1O`, the cell viability activity is -36.1%.
`COc1ccc(C[C@H]2NC[C@H](O)[C@H]2OC(C)=O)cc1`: the cell viability activity was -95.3%.
For the compound `CC(=O)O[C@H]1C[C@H](O[C@H]2[C@@H](O)C[C@H](O[C@H]3[C@@H](O)C[C@H](O[C@H]4CC[C@@]5(C)[C@H](CC[C@@H]6[C@@H]5C[C@@H](O)[C@]5(C)[C@@H](C7=CC(=O)OC7)CC[C@]65O)C4)O[C@@H]3C)O[C@@H]2C)O[C@H](C)[C@H]1O[C@@H]1O[C@H](CO)[C@@H](O)[C@H](O)[C@H]1O`, the cell viability activity is -89.1%.
The value for `C[C@]12CC[C@H](O)C[C@H]1CC[C@@H]1[C@@H]2CC[C@]2(C)[C@@H](C3=CC(=O)OC3)CC[C@]12O` was -86.7%; that for `CC(C)[C@]12O[C@H]1[C@@H]1O[C@]13[C@]1(O[C@H]1C[C@H]1C4=C(CC[C@@]13C)C(=O)OC4)[C@@H]2O` was -87.8% and -92.2%.
In the case of `C[C@]12CC[C@H]3[C@@H](CC[C@]4(O)C[C@@H](O)CC[C@]34C=O)[C@@]1(O)CC[C@@H]2C1=CC(=O)OC1`, the cell viability activity is -75.5%.
For the compound `CC1CC(C)C(=O)C(C(O)CC2CC(=O)NC(=O)C2)C1` (stereo not given), the cell viability activity is -81.2%.
The figure for `C/C=C(\C)C(=O)N[C@@H](c1ccccc1)[C@@H](O)C(=O)O[C@H]1C[C@@]2(O)[C@@H](OC(=O)c3ccccc3)[C@@H]3[C@]4(OC(C)=O)CO[C@@H]4C[C@H](O)[C@@]3(C)C(=O)[C@H](OC(C)=O)C(=C1C)C2(C)C` is -69.3%; for `O=C(C[C@H]1NCCC[C@@H]1O)Cn1cnc2cc(Br)c(Cl)cc2c1=O` it is -86.5%; for `CCN(CC)CCO[C@H]1CC[C@@]2(C)C(=CC[C@@H]3[C@@H]2CC[C@]2(C)C(=O)CC[C@@H]32)C1` it is -52.8%.
As for `C/C(=C\c1csc(C)n1)[C@@H]1C[C@@H]2O[C@@H]2CCC[C@H](C)[C@H](O)[C@@H](C)C(=O)C(C)(C)[C@@H](O)CC(=O)O1`, the cell viability activity was -51.9%.
On to `COC(=O)NC(=S)Nc1ccccc1NC(=S)NC(=O)OC`, for which the cell viability activity is -38.9%.
For the compound `Cc1sc2c(c1C)C(c1ccc(Cl)cc1)=N[C@@H](CC(=O)OC(C)(C)C)c1nnc(C)n1-2`, the cell viability activity was -61.7%.
Take `Cn1c(COP(=O)(NCCBr)NCCBr)cnc1[N+](=O)[O-]`: the cell viability activity is -27.3%.
`C[C@]12CC[C@H](O)C[C@H]1CC[C@@H]1[C@@H]2C[C@@H](O)[C@]2(C)[C@@H](C3=CC(=O)OC3)CC[C@]12O`: the cell viability activity is -79.8%.

These data come from the supplement of paper PMC9177965.
